PubChem BioAssay (NCATS)
Inconclusive results are not listed. Some structures have more than one record in an assay (separate samples or runs), and their calls can disagree. Active and inactive are the calls of the source. The call rests on the fitted dose curve; in most records, active means well fitted inhibition curve with a large enough effect; inconclusive means small, poorly fitted or top-dose-only effect; inactive means flat fitted curve, though single readings scatter.

Experiment: qHTS for Inhibitors of Plasmodium falciparum (DD2) proliferation (AID 504314);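 on activity, negative = inhibition: parasite DNA measured by SYBR Green fluorescence after red cell lysis; plate controls were DMSO vehicle for no effect and artemisinin wells for full effect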
Conditions: P. falciparum Dd2 in erythrocytes, SYBR Green growth, 72 h; series mostly up to 6.11 µM; activity, negative = inhibition: at the top concentration
Procedure, shortened: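 Erythrocytes infected with P. falciparum Dd2 (0.3% parasitemia, 2.5% hematocrit) exposed to compound 72 h at 37C, 5% CO2. Parasite DNA quantified by SYBR Green fluorescence after saponin/Triton lysis overnight; normalized to 0.29 uM artemisinin and DMSO.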
Potency means the concentration at half of the fitted maximal effect.

activity, negative = inhibition, inactive:
COC(=O)CC=C[C@@H](C)[C@H](O)c1ccccc1Br -11.1%
C=CCOC(=O)C(C(C)=O)[C@@H](NC(=O)OC)c1ccc2ccccc2c1 (some centres undefined) 5.94%
CCC=C1C(=O)[C@]2(C(=O)c3ccccc3)C[C@H]3CCC(CCC)(C2=O)[C@@]13OC -7.25%
CC1=CC[C@@H](COc2ccccc2)O[C@@]2(C1)C(=O)N(Cc1ccccc1C(F)(F)F)c1ccccc12 -28.6%
CC1(OC(=O)CCc2ccccc2)C(=O)C=C2C=C(c3ccc(C#N)cc3)N(CC3CC3)C=C2C1=O (centres undefined) -3.92% [at 1.12 µM]
COC(=O)C1=C(C(=O)OC)[C@@H]2N(C)c3ccccc3[C@@]23C[C@@H](CO)N(C(=O)NC2CCCCC2)C3=N1 -15.9%
C[C@@H]1CC[C@H]2C(=O)O[C@@H](COc3ccc(C(C)(C)C)cc3)CN2[C@H]1c1ccc(Br)cc1 -8.85%
CC(=O)OC[C@H]1O[C@H](CCON=C(C)CCN2CCCc3nc(C)c(C)cc32)C=C[C@H]1OC(C)=O -8.76%
CCCCc1cc2c(cn1)=C(OC(=O)c1cccs1)C(C)(OC(=O)CC)C(=O)C=2 (centres undefined) 1.64% [at 1.12 µM]
COC(=O)CCC(=O)OC1(C)C(=O)C=C2C=C(C3CC3)N(CCCOC(C)C)C=C2C1=O (centres undefined) -1.07% [at 1.12 µM]
CCCCc1cc2c(cn1)C(=O)C(C)(OC(C)=O)C(=O)C2 (centres undefined) -3.91% [at 1.12 µM]
COc1ccc2c(c1)C(=O)[C@H](OC(=O)N[C@H]1CCCc3ccccc31)[C@@H](c1ccc(OC)c(Br)c1)O2 -13.7%
C#CCCCON=C1C[C@@H](O)[C@H](O)[C@H]2[C@@H]3C(=O)N(Cc4ccccc4)C(=O)[C@@H]3CC[C@H]12 -12.4%
COC(=O)C1=C(C(=O)OC)[C@@H]2N(CC=C(C)C)c3ccccc3[C@@]23CCC(=O)N(CCc2ccccn2)C3=N1 -13.7%
CC12C=C(C=Cc3ccc(C(F)(F)F)cc3)C(C)(C1)C(c1ccc(C(F)(F)F)cc1)CC2=O (centres undefined) -8.4%
COC(=O)C1=C(C)N(Cc2ccco2)C(=O)NC1c1ccc(Br)cc1 (centres undefined) -9.91%
COC(=O)[C@H]1[C@@H](c2ccccc2)NC(=O)N(CCc2cc(OC)c(OC)c(OC)c2)[C@@H]1C -9.3%
CCCCC1=CC2=CC(=O)C(C)(OC(=O)CCc3ccccc3)C(=O)C2=CO1 (centres undefined) -6.36%
COc1ccc2c(c1)C(=O)[C@@H](OC(=O)NCCc1ccc(OC)c(OC)c1)[C@H](c1ccc(OC)c(Br)c1)O2 -5.73%
COc1ccc(COC(=O)NN=C2C[C@@H](O)[C@@H](O)[C@@H]3[C@H]4C(=O)N(C5CCCCC5)C(=O)[C@@H]4CC[C@@H]23)cc1 -11.1%
COc1ccc(-c2ccc3c(n2)CCCN3CC(O)CN2CCCc3nc(C)c(C)cc32)cc1 (centres undefined) -5.36%
CC(CCN1CCCc2nc(C)c(C)cc21)=NOC[C@@H](C)[C@H](OCc1ccccc1)C(C)C -1.29%
COC(=O)C1=C(C)N(Cc2ccccc2)C(=S)NC1CCc1ccccc1 (centres undefined) -8.92%

Potency, active:
COc1ccc(-c2nc(-c3ccccc3)c(NC(C)C)o2)cc1 1690 nM
CCCCc1cc2c(cn1)=C(OC(=O)c1cccs1)C(C)(OC(=O)CC)C(=O)C=2 (centres undefined) 1890 nM
CCCCc1cc2c(cn1)C(=O)C(C)(OC(C)=O)C(=O)C2 (centres undefined) 1690 nM
Cc1ccc(C(=O)OC[C@H]2O[C@H](Cl)C[C@H]2OC(=O)c2ccc(C)cc2)cc1 1690 nM

Potency, inactive:
CC1=CC[C@@H](COc2ccccc2)O[C@@]2(C1)C(=O)Nc1cccc(Br)c12
CCCCC1=CC2=C(c3ccco3)C(=O)C(C)(OC(=O)c3ccc(OC)cc3)C(=O)C2=CN1C1CCCCC1 (centres undefined)
